Results reported in PubChem BioAssay (EPA / NIEHS).
The source made the active and inactive calls. Rule for the calls: active = hit-call score of the fitted dose curve at least 0.9, where 1 is the maximum; inactive = score below 0.9.

Test: ATG_RORE_CIS: Attagene CIS-FACTORIAL HepG2 Assay for human RAR-related Orphan Receptor Element (RORE) (AID 2282959)
Conditions: HepG2 Attagene cis-factorial RORE reporter, mRNA; actives raise or lower the signal
Method in brief: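 Readout: fluorescent reporter mRNA by RT-PCR plus capillary electrophoresis, 24 h after dosing transfected HepG2 cells. Endogenous transcription factor activity on a cis promoter element is measured. Gain or loss of signal fitted against DMSO.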

Row | Structure (SMILES) | outcome | AC50
1 | CCNc1cccc(C)c1 | inactive | –
2 | COc1cccc2c1C(=O)c1c(O)c3c(c(O)c1C2=O)C[C@@](O)(C(=O)CO)C[C@@H]3O[C@H]1C[C@H](N)[C@H](O)[C@H](C)O1 | inactive | –
3 | CN[C@H]1CC[C@@H](c2ccc(Cl)c(Cl)c2)c2ccc(S(N)(=O)=O)cc21 | inactive | –
4 | O=c1c(O)c(-c2ccc(O)c(O)c2)oc2cc(O)cc(O)c12 | inactive | –
5 | NCC1(Cc2noc(=O)[nH]2)CCCCC1 | inactive | –
6 | Oc1ccc2ccccc2c1N=Nc1ccccc1 | – | 2 µM (active)
7 | Cc1ccccc1Cl | inactive | –
8 | C[C@]12C=CC(=O)C=C1CC[C@@H]1[C@@H]2C(=O)C[C@@]2(C)[C@H]1CC[C@]2(O)C(=O)CO | inactive | –
9 | COc1cc(C=O)ccc1O | inactive | –
10 | CCCCCCCCCCC | inactive | –
11 | Cc1cccc(C)c1O | inactive | –
12 | CCCCC(CC)COC(=O)CC(C(=O)OCC(CC)CCCC)S(=O)(=O)O (centres undefined) | inactive | –
13 | CC(=O)OCCOCCOCCOC(C)=O | inactive | –
14 | CC1=C(/C=C/C(C)=C/C=C/C(C)=C/CO)C(C)(C)CCC1 | – | 27.9 µM (active)
15 | CC(C)(C)c1cc(O)c(C(C)(C)C)cc1O | – | 22.6 µM (active)
16 | CNC(=O)[C@H]1O[C@@H](n2cnc3c(NCc4cc(Cl)ccc4OCc4cc(C)no4)ncnc32)[C@H](O)[C@@H]1N | inactive | –
17 | COc1cc(S(=O)(=O)O)c(C)cc1N=Nc1c(O)ccc2cc(S(=O)(=O)O)ccc12 | inactive | –
18 | CC(=O)C(C)=CC1C(C)=CCCC1(C)C (centres undefined) | inactive | –
19 | Cc1ccc(C)c(C)c1 | inactive | –
20 | COc1ccc(S(=O)(=O)N2C(=O)[C@@](c3ccccc3OC)(N3C[C@H](O)C[C@H]3C(=O)N(C)C)c3cc(Cl)ccc32)c(OC)c1 | – | 28.5 µM (active)
21 | COc1ccc(C)cc1N | inactive | –
22 | CCCCN(CCCC)CCCC | inactive | –
23 | CCCCc1ccc2c(n1)[C@@H](c1ccc(OC)cc1C[C@H](C)C(=O)O)[C@H](C(=O)O)[C@H]2c1ccc2c(c1)OCO2 | inactive | –
24 | CCCCCCC(=O)OCC | inactive | –
25 | COc1cc(/C=C/C(=O)CC(=O)/C=C/c2ccc(O)c(OC)c2)ccc1O | inactive | –
26 | CCc1c(C(=O)NN2CCCCC2)nn(-c2ccc(Cl)cc2Cl)c1-c1ccc(Br)cc1 | inactive | –
27 | CC(=O)OC/C=C(\C)CCC=C(C)C | inactive | –
28 | CCOc1ccc2c(c1)C(C)=CC(C)(C)N2 | – | 100 µM (active)
29 | CCCCOC(=O)CCCCCCCCC(=O)OCCCC | inactive | –
